The source of these data is PubChem BioAssay AID2284153 (EPA ToxCast).

What is called AC50 is the concentration at which the activity in the assay is half-maximal.

The structures appear in SMILES notation. Calls of active or inactive are those of the source. Rule for the calls: active = hit-call score of the fitted dose curve at least 0.9, where 1 is the maximum; inactive = score below 0.9.

In this assay the target is Muscarinic acetylcholine receptor M1 (Homo sapiens) (UniProt P11229). As to the kind of experiment: ERF_FR_GPCR_hCHRM1: Eurofins (ERF) G Protein-Coupled Receptor (GPCR) Radioligand Binding LeadHunter Assay for human Muscarinic Acetylcholine Receptor M1 Antagonism, conducted at France lab site. How it is done: ERF_FR_GPCR_hCHRM1 is a biochemical, single-readout assay that uses extracted gene-proteins in a cell-free assay. Measurements were taken 1 hour after chemical dosing in a 96-well plate. See M1 Human Acetylcholine (Muscarinic) GPCR Binding (Antagonist Radioligand) Assay, Cerep.ERF_FR_GPCR_hCHRM1 is an assay component calculated from the ERF_FR_GPCR_hCHRM1 assay. It is designed to measure radioligand binding using a type of binding reporter as detected by scintillation counting with radiometry technology.Data from the assay component ERF_FR_GPCR_hCHRM1 was analyzed at the assay endpoint, ERF_FR_GPCR_hCHRM1, in the positive analysis fitting direction relative to DMSO as the negative control and baseline of activity. Using a type of binding reporter, loss-of-signal activity can be used to understand changes in binding as they relate to gene CHRM1. To generalize the intended target to other relatable targets, this assay endpoint is annotated to the gpcr intended target family, where the subfamily is acetylcholine (Muscarinic).
Sequence of Muscarinic acetylcholine receptor M1 (Homo sapiens) (P11229 whole entry, looked up): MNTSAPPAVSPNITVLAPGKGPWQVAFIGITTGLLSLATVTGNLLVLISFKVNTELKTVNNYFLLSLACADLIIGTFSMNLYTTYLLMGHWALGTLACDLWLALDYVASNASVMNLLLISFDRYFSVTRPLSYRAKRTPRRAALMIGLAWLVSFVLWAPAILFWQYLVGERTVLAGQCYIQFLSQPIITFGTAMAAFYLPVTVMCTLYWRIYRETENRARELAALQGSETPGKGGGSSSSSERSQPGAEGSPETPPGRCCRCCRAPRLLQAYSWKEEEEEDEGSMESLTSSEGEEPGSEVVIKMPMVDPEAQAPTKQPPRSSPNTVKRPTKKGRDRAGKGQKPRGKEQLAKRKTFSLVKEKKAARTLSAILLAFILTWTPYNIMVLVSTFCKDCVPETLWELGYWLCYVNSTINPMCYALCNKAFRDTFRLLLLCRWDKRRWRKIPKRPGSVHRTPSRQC
Human cells are incubated for 60 minutes at room temprature with [3H]pirenzepine ligand (2 nM) and pirenzepine as control inhibitor.Test Sample Requirements: Minimum for 1) Screen: 60 ul of 10 mM stock -OR- 1 mg (pre-weighed) for 10 uM final testing. 2) Dose Response: 90 ul of 10 mM stock -OR- 1 mg (pre-weighed) for a top concentration at 10 uM.
With `O=C(/C=C/c1ccc(O)cc1)CC(=O)/C=C/c1ccc(O)cc1`, the AC50 was 5 µM (active).
